DT40 TDP1 no CPT = qHTS for Inhibitors of human tyrosyl-DNA phosphodiesterase 1 (TDP1): qHTS in cells in absence of CPT; DT40 Tdp1-/- hTDP1 cells, no CPT, ATP luminescence, 48 h; Potency, µM (doses to about 46.2 µM), most hits filed as inhibitors; hit rate 15% among 420,000; AID 686978, 2013; further: nearly all actives have a fitted effect of over 55% in size
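Growth of hTDP1-complemented DT40 Tdp1-knockout cells is measured by ATP luminescence after at least 48 hr compound exposure at 37 °C, with DMSO substituting for the 20 nM CPT used in the parallel screen.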
HT1080NT lethal = kills 2HG-producing HT-1080-NT fibrosarcoma cells; HT-1080-NT fibrosarcoma viability, CellTiter-Glo ATP luminescence, 48 h; Potency, µM (top dose mostly 46.1 µM), usual class: cytotoxic; hit rate 1.6% among 360,000;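 further: NT is the 2HG producing partner of a matched IDH1 knockdown line; nearly all actives have a fitted effect of over 55% in size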
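Fibrosarcoma NT cells, 750 per well in 5% FBS RPMI, were exposed to compound for 48 hours. Viability: CellTiter-Glo luminescence.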
DT40 TDP1 CPT = growth inhibition of DT40 Tdp1-/-;hTDP1 cells with camptothecin (screen for TDP1 inhibitors); chicken DT40 Tdp1-/-;hTDP1 cells + 20 nM CPT, ATP luminescence, 48 h; Potency, µM (top dose mostly 46.2 µM), usual class: inhibitors; AID 686979; hit rate 12% among 420,000; further: nearly all actives have a fitted effect of over 55% in size
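Chicken DT40 Tdp1-/- cells stably complemented with human TDP1 were seeded at 400 cells/well in medium containing 20 nM camptothecin, exposed to pin-transferred compounds, and grown at 37 °C for at least 48 hr. Viability was read as ATP luminescence.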
HT1080 IDH1KD tx = kills HT-1080 cells with IDH1 knockdown; Potency, µM (titrated, usually from 46.1 µM), most hits filed as cytotoxic; AID 686971; HT-1080 IDH1 knockdown viability, ATP luminescence, 48 h; hit rate 2% among 360,000
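Viability of IDH1-knockdown HT-1080 fibrosarcoma cells was assessed by CellTiter-Glo after 48 h at 37 °C with titrated compound; concentration-effect curves were classified by fit quality and response size.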
IL-1B inflam inh = inflammasome signaling inhibition, IL-1 beta readout; THP-1 LPS/ATP IL-1B secretion, AlphaLISA, 16 h; hits give low values; activity change, % at 57.5 µM; hit rate 4.7% among 360,000; in the data active means activity change below about -50%; inconclusive means mostly about -30% to -49%
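Secreted IL-1B measured by AlphaLISA bead assay after 16 h compound exposure of THP-1 cells; compounds (final up to 57.5 uM) added 1 h before LPS (250 ng/mL) and ATP (1.25 mM) stimulation; lower signal means less secretion.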
A number is an active result; – = inactive; ? = inconclusive; · = no result given; [ ] = remark or other dose. An excerpt weighted towards active compounds, which were near 19% of everything screened. Unless noted, the call rests on the fitted dose curve; in most records, active means well fitted curve in the direction sought with a large enough effect; inconclusive means small, poorly fitted or top-dose-only effect, or another doubt; inactive means no such curve, though single readings can be large; an effect the other way counts as inactive or inconclusive.

SMILES	DT40 TDP1 no CPT	HT1080NT lethal	DT40 TDP1 CPT	HT1080 IDH1KD tx	IL-1B inflam inh
Cn1c(SCC(=O)NCc2ccco2)nnc1-c1c[nH]c2ccccc12	–	–	20.6µM	–	–
CC1CCN(S(=O)(=O)c2csc(C(N)=O)c2)CC1	–	·	?	·	·
Cc1nc(-c2ccccc2)sc1-c1nc(-c2ccncc2)ncc1S(=O)(=O)c1ccccc1	?	–	?	–	-54
Cc1ccc(NC(=O)c2cc3c([nH]c2=O)CC(C)(C)CC3=O)c(C)c1	–	·	–	·	·
CC(C)CN(CC(C)C)c1ccc(/C=N/n2cnnc2)cc1[N+](=O)[O-]	?	–	?	–	-55
Nc1nc(Cl)nc2c1ncn2C1CC(O)C(CO)O1 (stereo unspecified)	?	?	0.18µM	?	–
COc1cc(O)c(C(CCN2CCCC2)c2ccc3c(c2)OCO3)c(OC)c1 (stereo unspecified)	23µM	–	23µM	–	?
O=CC1=C(c2ccccc2)Oc2ccccc2O1	?	?	?	16µM	-102
O=C(Nc1ccc(O)cc1)/C(=C\C=C\c1ccccc1)NC(=O)c1ccccc1	16µM	–	?	–	–
COc1ccc(NC(=O)[C@@H]2CCCN2C(=O)[C@@H]2Cc3ccccc3CN2C(=O)OC(C)(C)C)cc1	23µM	–	–	?	–
O=C(Nc1ccccc1C(=O)O)/C(=C/c1ccc([N+](=O)[O-])cc1)NC(=O)c1ccc(Br)o1	–	–	–	–	–
COC(=O)c1ccc(C2/C(=C(/O)c3ccc4c(c3)CC(C)O4)C(=O)C(=O)N2Cc2ccncc2)cc1 (stereo unspecified)	–	–	–	–	–
CCc1ccc2ncc3c(-c4ccccc4)nn(-c4ccccc4)c3c2c1	13µM	·	?	·	·
Cc1cc(N2CCCC2)ccc1NC(=O)COc1cccc(C(F)(F)F)c1	4.61µM	?	8.2µM	?	–
CCOc1ccccc1NC(=O)CSc1ccc2nc(-c3ccccc3)cn2n1	21µM	·	?	·	·
O=C(CCSc1nc(-c2ccco2)cc(C(F)(F)F)n1)N1CCN(c2ccccn2)CC1	16.4µM	–	?	–	?
NC(=S)N/N=C\c1c2ccccc2cc2ccccc12	?	–	15µM	–	–
CC1CCN(C(=O)c2[nH]cnc2C(=O)N2CCN(C(=O)OC(C)(C)C)CC2)CC1	–	–	–	–	–
Cn1c(-c2ccc(F)cc2)cnc1NCc1cc2c(cc1[N+](=O)[O-])OCO2	23.1µM	–	?	–	-64.1
O=C(NCc1ccco1)c1cc(-c2ccccc2)nc2ccccc12	?	–	–	–	–
O=C(OCc1nnc(-c2ccccc2)o1)c1cc(S(=O)(=O)N2CCOCC2)c(Cl)cc1Cl	7.3µM	–	21µM	?	-101
C[C@H](CO)N1C[C@H](C)[C@H](CN(C)S(=O)(=O)c2cccc(F)c2)Oc2ncc(-c3cccc(C(=O)N(C)C)c3)cc2C1=O	–	–	–	–	–
CC(C)(C)CC(=O)O/N=C(\N)c1ccccn1	–	–	–	–	–
Cc1cc(C(=O)N/N=C/c2ccc(Cl)c([N+](=O)[O-])c2)c(C)n1-c1ccc(F)cc1	15µM	?	23µM	21µM	-53
S=C(N/N=C/c1ccccc1Cl)Nc1cccc(Cl)c1Cl	10.3µM	?	?	?	–
SMILES	DT40 TDP1 no CPT	HT1080NT lethal	DT40 TDP1 CPT	HT1080 IDH1KD tx	IL-1B inflam inh
Cc1nc2ccccc2c(=O)n1-c1cccc(NC(=O)c2cccs2)c1	?	–	?	–	-51
CC(Oc1ccc(C(C)(C)C)cc1)C(=O)NCC(c1ccco1)N1CCCC1 (stereo unspecified)	21µM	–	23µM	–	?
Nc1cc(N)cc(N)c1	4.47µM	·	4.47µM	·	·
COc1ccc(NC(=O)CSc2nnc3n2CCCCC3)cc1S(=O)(=O)N1CCOCC1	–	–	–	–	–
CO/N=C/C(=N\Nc1cc(OC)cc(OC)c1)C(=O)c1ccccc1	?	–	?	–	–
CC1(C(=O)Nc2ccc3c(c2)OCCO3)CN(S(C)(=O)=O)CC(=O)N1CC(F)(F)F (stereo unspecified)	–	–	–	–	–
Cc1ccc2nc(-c3ccc(F)cc3)c(CC3CCCCC3)n2c1	?	–	?	–	–
CC(C)(C)N=Cc1c(O)ccc2oc3c(c12)CCCC3	–	?	–	–	–
O=C1COc2cc(S(=O)(=O)NCc3ccco3)c(Cl)cc2N1	?	·	18.4µM	·	·
COc1ccc(-n2c(=O)c(-c3cccs3)nc3cnc(N4CCN(C)CC4)nc32)cc1	–	·	–	·	·
Cc1cccc(NC(=O)c2c(NC(=O)c3cccs3)sc3c2CCC(C)C3)c1 (stereo unspecified)	10µM	·	23µM	·	·
CCN(C(=O)CSc1nnc(Cn2nnc3ccccc32)o1)c1nc(C)cs1	?	–	?	–	–
CCOc1ccc(CNC(=O)c2nn(-c3ccc(OC)cc3)c(=O)c3c2c2ccccc2n3C)cc1	–	·	–	·	·
COc1cccc(CNC(=O)CCn2ccc3cc(S(=O)(=O)N4CCC(C)CC4)ccc32)c1	–	–	?	–	?
COc1cc2ncnc(NCc3cccc(F)c3F)c2cc1OC	?	–	?	–	–
O=C(ONc1ccc(N=NC(=O)c2ccccc2O)cc1)c1ccccc1	6.5µM	2.3µM	7.3µM	1.8µM	–
Cc1ccc(CSCC(=O)NCc2ccc(F)cc2)cc1	–	–	–	–	–
Cc1nnc(SCC(=O)NC2CCCc3c2cnn3-c2ccccc2F)o1 (stereo unspecified)	–	–	–	–	–
CCOc1ccccc1/C=N/Nc1ccnc(=O)[nH]1	2.9µM	–	5.2µM	–	–
O=C(NC(c1ccc(Cl)cc1)c1cnccn1)C1CCN(Cc2cccc(C(F)(F)F)c2)CC1 (stereo unspecified)	8.2µM	?	12µM	?	·
CN1CCN(c2ccc(CNC(=O)C3Cc4c(-c5ccccc5)ccnc4O3)cc2)CC1 (stereo unspecified)	?	–	?	?	–
